Consider 26 molecules from PubChem BioAssay (Tox21).

Inconclusive results are not listed. Unmarked numbers belong to inactive results. The source made the active and inactive calls. Unless noted, the call rests on the fitted dose curve.

Experiment [1] in a line: qHTS assay to identify small molecule agonists of the vitamin D receptor (VDR) signaling pathway - cell viability counter screen (AID 743224; active means well fitted curve in the direction sought with a large enough effect in the repeat runs; an effect the other way counts as inactive or inconclusive; further: series mostly up to about 63 µM; on the % scale 0 is the no-effect control and ±100 the full control effect; nearly all actives have a fitted effect of over 50% in size). In a few lines:
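In parallel with the bla FRET readout, cytotoxicity toward VDR-bla cells after 16 h compound exposure was assessed by CellTiter-Glo, with luminescence recorded after a 30 min room-temperature incubation.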
Background: qHTS replaces the single test concentration by a dilution series.

The nature of experiment [2]: qHTS assay to identify small molecule antagonists of the vitamin D receptor (VDR) signaling pathway - cell viability counter screen (AID 743225; active means well fitted curve in the direction sought with a large enough effect in the repeat runs; an effect the other way counts as inactive or inconclusive; further: on the % scale 0 is the no-effect control and ±100 the full control effect; nearly all actives have a fitted effect of over 50% in size). Summed up:
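Cytotoxicity toward the VDR-bla HEK 293T line was scored by ATP-based CellTiter-Glo luminescence, read in the wells already used for the beta-lactamase readout after 16 h compound treatment under 3 nM 1-alpha,25-dihydroxyvitamin D3 stimulation.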

The nature of experiment [3]: qHTS assay to identify small molecule agonists of the NFkB signaling pathway (AID 1159509; active means well fitted curve in the direction sought with a large enough effect in the signal ratio in the repeat runs, not every such curve was filed as active; the % refers to the signal ratio; further: series mostly up to about 61 µM; on the % scale 0 is the no-effect control and ±100 the full control effect). Summed up:
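Readout: FRET fluorescence, 405 nm excitation, 460/530 nm emission; beta-lactamase expression disrupts FRET. Cells: ME-180 stably carrying NF-kB-driven bla reporter. Compound exposure 5 hr, 37 C, 5% CO2.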

Experiment [4] in a line: qHTS assay to identify small molecule agonists of the NFkB signaling pathway - cell viability counter screen (AID 1159515). Further: series mostly up to about 61 µM; on the % scale 0 is the no-effect control and ±100 the full control effect; nearly all actives have a fitted effect of over 55% in size. In a few lines:
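Plate 2,000 NFkB-bla ME-180 cells/well; incubate overnight. Add compounds, 5 hr at 37 C. Add FRET substrate, 1.5 hr RT. Add CellTiter-Glo, 30 min RT; read luminescence.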

Experiment [5] is described as follows: qHTS assay to identify small molecule agonists of the endoplasmic reticulum stress response signaling pathway (AID 1159516; active means well fitted activation curve with a large enough effect in the signal ratio in the repeat runs, not every such curve was filed as active; the % refers to the signal ratio; further: on the % scale 0 is the no-effect control and ±100 the full control effect). In a few lines: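 Beta-lactamase expression from the ER stress response element in HeLa reporter cells is quantified with the LiveBLAzer B/G FRET substrate, read at 405 nm excitation after 2 hr at room temperature, following 5 hr compound treatment at 37 C.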

Experiment [6] is described as follows: qHTS assay to identify small molecule agonists of the endoplasmic reticulum stress response signaling pathway - cell viability counter screen (AID 1159517). Further: series mostly up to about 61 µM; on the % scale 0 is the no-effect control and ±100 the full control effect; nearly all actives have a fitted effect of over 50% in size. Summed up:
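Cytotoxicity of test compounds toward ESRE-bla HeLa cells was assessed after 5 hr exposure. The luminescent CellTiter-Glo signal was measured 30 min after reagent addition.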

Experiment [7] can be described thus: qHTS assay to identify small molecule antagonists of the retinoid-related orphan receptor gamma (ROR-gamma) signaling pathway - cell viability counter screen (AID 1159520; active means well fitted curve in the direction sought with a large enough effect in the repeat runs; an effect the other way counts as inactive or inconclusive; further: nearly all actives have a fitted effect of over 50% in size; further: potency means the concentration at half of the fitted maximal effect; on activity, negative = cytotoxicity: on the % scale 0 is the no-effect control and ±100 the full control effect). In a few lines:
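Tet-on ROR gamma CHO cells (1,000/well) were plated 4 hr, given compounds in DMSO for 2 hr at 37 C, then induced with 1 uM final doxycycline for 16 hr. Viability was read as ATP by CellTiter-Glo luminescence after 30 min.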

For experiment [8], the target named is Nuclear receptor ROR-gamma (Homo sapiens) (UniProt P51449). The experiment in a line: qHTS assay to identify small molecule antagonists of the retinoid-related orphan receptor gamma (ROR-gamma) signaling pathway (AID 1159521; active means well fitted curve in the direction sought with a large enough effect in the repeat runs; an effect the other way counts as inactive or inconclusive; further: nearly all actives have a fitted effect of over 50% in size; further: potency means the concentration at half of the fitted maximal effect;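 on activity change, negative = inhibition: CHO cells with doxycycline inducible ROR-gamma driving an RORE luciferase reporter; top concentration of the series differs between compounds; on the % scale 0 is the no-effect control and ±100 the full control effect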). In a few lines: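 Readout: ONE-Glo luciferase luminescence, 30 min at room temperature. System: Tet-on RORγ CHO, RORE-LUC. Sequence: compound 2 h, doxycycline 1 uM final, 16 h at 37 C.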

Experiment [9] in a line: qHTS assay to identify small molecule agonists of the AP-1 signaling pathway - cell viability counter screen (AID 1159525). Further: nearly all actives have a fitted effect of over 55% in size. In a few lines:
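Each titration point was normalised to DMSO and tetra n-octyl ammonium bromide controls. The read was Cell Titer Glo luminescence after 30 min at RT, following 5 h compound exposure of ME-180 AP-1-bla cells at 37 °C.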

A short description of experiment [10]: qHTS assay to identify small molecule agonists of the AP-1 signaling pathway (AID 1159526). Further: potency means the concentration at half of the fitted maximal effect.

Regarding `SCCOCCOCCS`, the outcome in [1], in [2], in experiment [3], in experiment [4], in [5] and in experiment [6] was inactive. The call in [9] was inactive. Moreover, the Potency entry in [7], in experiment [8] and in [10] was “inactive” in each case.
Turning to `C1CCN(CN2CCCCC2)CC1`, the molecule was classed as inactive in experiment [1], in [2], in experiment [3], in [4], in [5] and in experiment [6]. Further, the outcome in experiment [9] was inactive. The Potency result in experiment [7], in [8] and in experiment [10] was “inactive” each time.
As to `COC(=O)Cc1cccc2ccccc12`, the outcome in experiment [1], in experiment [2], in experiment [3], in [4], in experiment [5] and in experiment [6] was inactive. Moreover, the result in [9] was inactive. Further, the Potency result in [7], in experiment [8] and in experiment [10] was “inactive” throughout.
`CCCCCCCCCCCCCCCCCCCl`: the activity change, negative = cytotoxicity is 6.04% [at 5.95 µM] in experiment [1] and 2.96% [at 6.95 µM] in experiment [6]. Moreover, the viability change, negative = cytotoxic in experiment [2] is -10.5% [at 6.95 µM]; in experiment [9], 1.66% [at 6.97 µM]. Also, the activation in experiment [3] is -0.691% [at 6.95 µM]; in [5], -3.96% [at 6.95 µM]; in experiment [10], -4.53% [at 6.97 µM]. In addition, the activity, negative = cytotoxic in [4] was -1.14% [at 6.95 µM]. The activity, negative = cytotoxicity in experiment [7] is -1.61% [at 8.39 µM]. Further, the activity change, negative = inhibition in experiment [8] was 0.775% [at 8.39 µM].
As to `NC(=O)c1ccccc1`, the outcome in experiment [2], in [3], in experiment [4], in [5], in experiment [6] and in experiment [9] was inactive. Besides, the Potency result in experiment [7], in experiment [8] and in experiment [10] was “inactive” in each case.
As for `CC(C)CCCCCCCOC(=O)c1ccc(C(=O)OCCCCCCCC(C)C)c(C(=O)OCCCCCCCC(C)C)c1`, the outcome in experiment [2], in experiment [3], in [4], in experiment [5], in experiment [6] and in experiment [9] was inactive. Moreover, the Potency result in experiment [7], in [8] and in [10] was “inactive” throughout.
As to `COc1ccc(/C=C/S(=O)(=O)NC(=O)c2ccc(C)cc2Cl)cc1`, the result in experiment [2], in experiment [3], in experiment [4], in experiment [5], in experiment [6] and in [9] was inactive. Moreover, the Potency entry in experiment [7], in experiment [8] and in [10] was “inactive” each time.
As for `C(/C=C/C=C/Nc1ccccc1)=Nc1ccccc1`, the call in experiment [1], in [2], in experiment [3], in experiment [4], in experiment [5] and in experiment [6] was inactive. Further, the outcome in [9] was inactive. Besides, the Potency result in experiment [7], in experiment [8] and in experiment [10] was “inactive” throughout.
For `Cc1nc(C)c(C)nc1C`, the call in experiment [2], in experiment [3], in experiment [4], in experiment [5], in experiment [6] and in experiment [9] was inactive. The Potency result in [7], in experiment [8] and in [10] was “inactive” throughout.
For `CCCCCCCCCCCCN1CCOCC1`, the call in experiment [2], in [3], in [4], in [5], in [6] and in experiment [9] was inactive. The Potency entry in experiment [7], in experiment [8] and in experiment [10] was “inactive” each time.
Consider `O=c1[nH][nH]c2ccccc12`, for which the molecule was called inactive in [2], in [3], in experiment [4], in experiment [5], in [6] and in [9]. For the same molecule, the Potency result in experiment [7] was “inactive”. For the same molecule, the Potency in [8] was 15.6 µM (active); in [10], 49.9 µM (active).
Turning to `O=C(O)c1c2ccccc2cc2ccccc12`, the result in experiment [1], in experiment [2], in experiment [3], in [4], in experiment [5] and in experiment [6] was inactive. For the same molecule, the outcome in experiment [9] was inactive. Moreover, the Potency result in [7] was “inactive”. In addition, the Potency in experiment [8] is 13.6 µM (active); in experiment [10], 24.5 µM (active).
`O=C(O)c1cc(C(=O)O)c(C(=O)O)cc1C(=O)O`: the result in experiment [2], in [3], in experiment [4], in experiment [5], in experiment [6] and in [9] was inactive. Also, the Potency entry in experiment [7], in [8] and in experiment [10] was “inactive” each time.
Regarding `Nc1ccc(F)cc1F`, the call in experiment [2], in [3], in experiment [4], in [5], in experiment [6] and in experiment [9] was inactive. Besides, the Potency entry in experiment [7], in experiment [8] and in [10] was “inactive” each time.
Take `CC[C@H](NC(C)C)[C@H](O)c1ccc(O)c2[nH]c(=O)ccc12`: the result in [1], in [2], in experiment [3], in experiment [4], in [5] and in experiment [6] was inactive. For the same molecule, in [9], the result was inactive. For the same molecule, the Potency result in experiment [7], in experiment [8] and in [10] was “inactive” each time.
Turning to `CCCCCCCCCCCCSCCOCCO`, the result in [2], in experiment [3], in [4], in experiment [5], in experiment [6] and in experiment [9] was inactive. Also, the Potency result in [7], in experiment [8] and in experiment [10] was “inactive” each time.
For `CCCCCCCCCCCCSC#N`, the molecule was classed as inactive in experiment [1], in experiment [2], in experiment [3], in [4], in [5] and in experiment [6]. In addition, the result in experiment [9] was inactive. The Potency entry in experiment [7], in experiment [8] and in experiment [10] was “inactive” each time.
As to `Oc1ccc(CCNCCCCCCNCCc2ccccc2)cc1O`, the call in experiment [2], in experiment [3], in experiment [4], in experiment [5], in experiment [6] and in [9] was inactive. The Potency entry in experiment [7], in [8] and in experiment [10] was “inactive” throughout.
For `CCCCCCCCC(=O)OCC(C)OC(=O)CCCCCCCC` (configuration not stated), the outcome in experiment [2], in [3], in [4], in experiment [5], in experiment [6] and in [9] was inactive. In addition, the Potency result in [7], in [8] and in [10] was “inactive” each time.
Regarding `N#C[C@@H]1CC(F)(F)CN1C(=O)CNC1CC2CCC(C1)N2c1ncccn1` (some centres not stated), the molecule was classed as inactive in experiment [2], in experiment [3], in experiment [4], in experiment [5], in experiment [6] and in [9]. Also, the Potency entry in experiment [7], in [8] and in experiment [10] was “inactive” throughout.
Consider `CCOc1cc(OCC)c(C(C)=O)cc1OCC`, for which the call in [1], in experiment [2], in experiment [3], in experiment [4], in experiment [5] and in experiment [6] was inactive. Further, in [9], the call was inactive. Moreover, the Potency result in experiment [7], in [8] and in [10] was “inactive” throughout.
With `O=C(Cl)c1cc(Cl)cc(Cl)c1`, the molecule was called inactive in experiment [1], in experiment [2], in experiment [3], in experiment [4], in experiment [5] and in experiment [6]. Further, the molecule was called inactive in experiment [9]. Moreover, the Potency entry in [7], in experiment [8] and in [10] was “inactive” in each case.
With `O=C(O)c1cccnc1Nc1cccc(C(F)(F)F)c1`, the outcome in experiment [1], in experiment [2], in experiment [3], in experiment [4], in experiment [5] and in [6] was inactive. The result in [9] was inactive. In addition, the Potency entry in experiment [7], in experiment [8] and in experiment [10] was “inactive” each time.
Take `CC(C)C[C@H](NC(=O)[C@H](Cc1ccccc1)NC(=O)c1cnccn1)B(O)O`: the call in experiment [2], in experiment [3], in [4], in experiment [5], in experiment [6] and in [9] was inactive. The values for the Potency in [7] and in [8] were 0.0668 µM (active) and 0.0473 µM (active), respectively. Besides, the Potency entry in experiment [10] was “inactive”.
On to `CCOCCn1c(N2CCCN(C)CC2)nc2ccccc21`, for which the result in experiment [1], in experiment [2], in experiment [3], in experiment [4], in [5] and in [6] was inactive. Moreover, in experiment [9], the call was inactive. Moreover, the Potency result in experiment [7], in [8] and in experiment [10] was “inactive” each time.
As to `NC(=O)c1ccccc1C(N)=O`, the result in experiment [1], in experiment [2], in [3], in [4], in experiment [5] and in experiment [6] was inactive. Also, the molecule was called inactive in experiment [9]. Besides, the Potency entry in experiment [7], in [8] and in experiment [10] was “inactive” each time.
